Results on seven compounds are retold here after PubChem BioAssay (NCI).

Test systems include DU-145 prostate; K-562 leukemia; MALME-3M melanoma; MDA-MB-231 breast; RXF 393 renal; SF-268 CNS; SF-295 CNS; SF-539 CNS; UACC-257 melanoma; M14 melanoma; HCT-15 colon; HT29 colon; SNB-75 CNS; SNB-19 CNS; U251 CNS; PC-3 prostate; SK-MEL-5 melanoma; LOX IMVI melanoma; SK-MEL-28 melanoma.
Holding throughout (experiment): NCI-60 one-dose screen, 48 h (100 = growth as untreated, 0 = no growth, -100 = all killed)
Common to all, as to details: 10 µM unless noted

About 83,000 compounds went through this panel and 20% of them were active in at least one assay; those are over-represented in the sample as a whole.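 48-hour exposure, single concentration, 96-well plates; percent growth endpoint where 0 means no net growth. Active: below 10.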 Values without a mark were called inactive. The source made the active and inactive calls.

For the compound `Cc1ccc(S(=O)(=O)N/N=C2\CC3CCC2(C)C3(C)C)cc1` (stereo not given), the growth in the assay with DU-145 prostate was 105%; in the assay with K-562 leukemia, 120%; in the assay with MALME-3M melanoma, 103%; in the assay on MDA-MB-231 breast it was 89%; in the assay on RXF 393 renal it was 89.4%; in the assay with SF-268 CNS, 116%. For the same compound, the growth was 94% with SF-295 CNS; 102% in the assay with SF-539 CNS; 87.8% in the assay on UACC-257 melanoma; 77.9% in the assay on M14 melanoma; 99.7% in the assay on HCT-15 colon; 108% in the assay with HT29 colon. In addition, the growth in the assay on SNB-75 CNS was 81.8%; in the assay on SNB-19 CNS, 98.1%; in the assay with U251 CNS it was 96.1%; with PC-3 prostate, 86.2%; in the assay with SK-MEL-5 melanoma, 101%; in the assay on LOX IMVI melanoma, 92.3%.
`CCOC(=O)CC(c1ccccc1)C(C#N)c1ccccc1` (stereo not given): the growth was 104% in the assay with DU-145 prostate; 108% in the assay with K-562 leukemia; 90.9% in the assay on MALME-3M melanoma; 106% with MDA-MB-231 breast; 87.5% in the assay on RXF 393 renal; 99.4% with SF-268 CNS. The growth is 110% with SF-295 CNS; 109% in the assay on SF-539 CNS; 94.2% in the assay with UACC-257 melanoma; 91.8% in the assay on M14 melanoma; 103% in the assay with HCT-15 colon; 103% with HT29 colon. In addition, the growth with SNB-75 CNS was 82.1%; in the assay on SNB-19 CNS, 111%; in the assay with U251 CNS, 97.6%; with PC-3 prostate, 89.5%; in the assay on SK-MEL-5 melanoma, 98.7%; in the assay on LOX IMVI melanoma, 103%. In addition, the growth with SK-MEL-28 melanoma is 95.5%.
On to `C[N+](C)(C)c1ncnc2[n-]cnc12`, for which the growth with DU-145 prostate was 99%; with K-562 leukemia, 101%; in the assay with MALME-3M melanoma, 98.3%; with MDA-MB-231 breast, 86.5%; in the assay on RXF 393 renal, 97%; with SF-268 CNS, 91%. Also, the growth is 88.7% with SF-295 CNS; 89.5% with SF-539 CNS; -29.9% (active) in the assay with UACC-257 melanoma; 89.9% in the assay with M14 melanoma; 104% in the assay with HCT-15 colon; 104% in the assay with HT29 colon. The growth with SNB-75 CNS is 82.1%; with SNB-19 CNS, 91.2%; in the assay with U251 CNS it was 91.6%; with PC-3 prostate, 92%; in the assay on SK-MEL-5 melanoma, 90.1%; with LOX IMVI melanoma, 75.5%. In addition, the growth in the assay on SK-MEL-28 melanoma is 94.6%.
With `CCCC[C@@H](C=O)NC(=O)[C@H](CC(C)C)NC(=O)[C@H](CC(C)C)NC(=O)OCc1ccccc1`, the growth in the assay with DU-145 prostate was -38.2% (active); in the assay with K-562 leukemia, 0.815% (active); with MALME-3M melanoma it was -33% (active); in the assay with MDA-MB-231 breast it was -32.3% (active); in the assay with RXF 393 renal, -63.7% (active); with SF-268 CNS, -11.9% (active). Moreover, the growth is -12% (active) in the assay on SF-295 CNS; -45.7% (active) with SF-539 CNS; 12.4% in the assay with UACC-257 melanoma; -35.3% (active) with M14 melanoma; 8.85% (active) with HCT-15 colon; -19.4% (active) in the assay on HT29 colon. For the same compound, the growth was -45.1% (active) with SNB-75 CNS; 22.1% with SNB-19 CNS; 5.84% (active) in the assay on U251 CNS; 5.37% (active) in the assay on PC-3 prostate; -71% (active) with SK-MEL-5 melanoma; -65.2% (active) with LOX IMVI melanoma. Also, the growth in the assay on SK-MEL-28 melanoma is -21.7% (active).
Turning to `O=C(Nc1ccc(Cl)c(C(F)(F)F)c1)Nc1ccc(-c2cccnc2)cc1N1CCC(CO)CC1`, the growth was 53.2% with DU-145 prostate; 15.1% in the assay with K-562 leukemia; 43.1% with MALME-3M melanoma; -17.5% (active) in the assay with MDA-MB-231 breast; 26.2% with RXF 393 renal; 47.6% with SF-268 CNS. Also, the growth is 17.8% in the assay with SF-295 CNS; 18.9% in the assay with SF-539 CNS; 40.2% with UACC-257 melanoma; 24.1% with M14 melanoma; 14.8% in the assay with HCT-15 colon; 9.16% (active) with HT29 colon. Further, the growth in the assay on SNB-75 CNS was 85.4%; with SNB-19 CNS it was 29.1%; in the assay on U251 CNS, 21%; in the assay on PC-3 prostate, 12.4%; in the assay with SK-MEL-5 melanoma, 11.3%; with LOX IMVI melanoma it was 26.6%.
Consider `COc1cc2c(=O)[nH]c3cc([N+](=O)[O-])ccc3c2cc1[N+](=O)[O-]`, for which the growth was 73.4% in the assay with DU-145 prostate; 49.2% with K-562 leukemia; 50.3% in the assay with MALME-3M melanoma; 56% in the assay with MDA-MB-231 breast; 72.2% in the assay on RXF 393 renal; 63.7% in the assay with SF-268 CNS. Besides, the growth is 47.9% in the assay with SF-295 CNS; 45% with SF-539 CNS; 41.7% with UACC-257 melanoma; 76.4% in the assay on M14 melanoma; 46% in the assay on HCT-15 colon; 30.6% in the assay on HT29 colon. Moreover, the growth was 36.5% in the assay on SNB-75 CNS; 58.3% with SNB-19 CNS; 37.8% in the assay with U251 CNS; 55.2% with PC-3 prostate; 41.3% in the assay with SK-MEL-5 melanoma; 36.7% in the assay on LOX IMVI melanoma.
Take `CC1(C)C(=O)/C(=C\c2ccco2)C[C@]2(C)[C@H]3CC=C4[C@@H]5C[C@](C)(C(=O)O)CC[C@]5(C)CC[C@@]4(C)[C@]3(C)CC[C@@H]12`: the growth is -33.5% [100 µM] (active) in the assay with DU-145 prostate; 4.42% [100 µM] (active) with K-562 leukemia; -70% [100 µM] (active) in the assay with MALME-3M melanoma; -58.5% [100 µM] (active) with MDA-MB-231 breast; -85.6% [100 µM] (active) in the assay with RXF 393 renal; -77.7% [100 µM] (active) in the assay on SF-268 CNS. The growth is -48.8% [100 µM] (active) with SF-295 CNS; -77.5% [100 µM] (active) in the assay with SF-539 CNS; -49.3% [100 µM] (active) in the assay with UACC-257 melanoma; -43.4% [100 µM] (active) with M14 melanoma; -86.4% [100 µM] (active) in the assay with HCT-15 colon; -50.8% [100 µM] (active) in the assay with HT29 colon. Besides, the growth was -82.5% [100 µM] (active) in the assay on SNB-75 CNS; -91.7% [100 µM] (active) in the assay with SNB-19 CNS; -80.8% [100 µM] (active) in the assay on U251 CNS; -32.2% [100 µM] (active) with PC-3 prostate; -72.7% [100 µM] (active) in the assay with SK-MEL-5 melanoma; -93.6% [100 µM] (active) in the assay on LOX IMVI melanoma. Further, the growth in the assay on SK-MEL-28 melanoma was -75.1% [100 µM] (active).
